outcome, Potency and activity change, negative = cytotoxicity data for 38 compounds are collected here from PubChem BioAssay (NCATS).

Records with an inconclusive call do not appear. Where a call stands in place of a potency, no number is given. A number with no mark means an inactive call. Activity calls are given as the source filed them. The call rests on the fitted dose curve; in most records, active means well fitted curve in the direction sought with a large enough effect; inconclusive means small, poorly fitted or top-dose-only effect, or another doubt; inactive means no such curve, though single readings can be large; an effect the other way counts as inactive or inconclusive. Where a SMILES comes first, the peptide text is derived from it. [ ]: non-standard residue; d: D form.

One assay concerns NIH3T3. Briefly: qHTS assay to identify novel small-molecules to repurpose for Merkel cell carcinoma treatment (AID 1296009). Further: nearly all actives have a fitted effect of over 60% in size. Conditions: MCC and control cell lines, CellTiter-Glo viability, 72 h; at 44.8 µM (top of the series) unless noted. In a few lines:
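CellTiter-Glo luminescence after 72 hr compound exposure at 37 degree celsius gave cell viability. Libraries NPC and MIPE were run as 8- and 11-point dose responses; RLUs normalized to DMSO (negative) and no-cell (cytotoxicity) controls.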
On the technique in general: In qHTS, concentration-response curves come from the screen itself.
On to `C=CC(C)(C)C12CC3C(=O)NC(Cc4cnc[nH]4)C(=O)N3C1Nc1ccccc12` (stereo unspecified), for which the call was inactive.

For `C=C1C2=CC(O)C(C)C1(C)CC/C(C)=C/CCC1(C)OC1C2=O` (stereo unspecified), the outcome was inactive.

In the case of `C[C@H]1CN(C[C@H](Cc2ccccc2)C(=O)NCC(=O)O)CC[C@@]1(C)c1cccc(O)c1`, the result was inactive.

For the compound `Cn1c(=O)cc(N2CCCC(N)C2)n(Cc2ccccc2C#N)c1=O` (stereo unspecified), the result was inactive.

Turning to `CCC[C@@H]1C[C@@H](C(=O)N[C@@H]([C@H]2O[C@H](SC)[C@H](OP(=O)(O)O)[C@@H](O)[C@H]2O)[C@H](C)Cl)N(C)C1`, the outcome was “inactive [at 17.4 µM]”.

As to `COc1cc(/C=C/CO)ccc1O[C@@H]1O[C@H](CO)[C@@H](O)[C@H](O)[C@H]1O`, the compound was called inactive.

For the compound `CC1(O)CCC2C(C(=O)O)=COC(OC3OC(CO)C(O)C(O)C3OC(=O)/C=C/c3ccc(O)cc3)C21` (stereo unspecified), the outcome was “inactive [at 17.4 µM]”.

Take `C[C@@H](Nc1cc(NS(=O)(=O)N2CCC2)nc(SCc2cccc(F)c2F)n1)[C@@H](O)CO`: the compound was called inactive.

Another assay concerns C33A. Kind of assay: Primary qHTS to identify gynecologic anti-cancer compounds using libraries of approved drugs and bioactive compounds (AID 1345084). Further: nearly all actives have a fitted effect of over 55% in size. Particulars: Gynecologic cancer cell panel viability, ATPlite luminescence, 48 h; series mostly up to 57.5 µM. The method, boiled down:
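ATP-based viability (ATPlite), 1,000 cells/well, 16 h pre-incubation, 48 h compound at 37 C, 5% CO2, 15 min RT before read.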
Turning to `COc1ccc(C(OC2OC(CO)C(O)C(O)C2O)C(C)O)cc1` (stereo unspecified), the Potency result was “inactive”.

Regarding `CCOC(=O)N1CCC(NCCNC(=O)c2ccccc2C)CC1`, the Potency entry was “inactive”.

Turning to `CCC(C)C(=O)O[C@@H]1[C@@H](O)[C@@H](O[C@H]2O[C@H](CO)[C@@H](O)[C@H](O)[C@H]2O)O[C@H](CO)[C@H]1O` (stereo partly specified), the Potency entry was “inactive”.

On to `Nc1ncnc2c1ncn2[C@H]1CCCO1`, for which the Potency entry is “inactive”.

With `COc1cc(-c2cccc(O)c2)cc2c1OCO2`, the Potency result was “inactive”.

On to `Nc1nc(CC(=O)Nc2ccc(CCNCC(O)c3ccccc3)cc2)cs1` (stereo unspecified), for which the Potency entry was “inactive”.

For `O=C(/C=C/c1c(C(=O)O)[nH]c2cc(Cl)cc(Cl)c12)Nc1ccccc1`, the Potency result is “inactive”.

As to `CC1CCC2C(C)(C)C(O)CCC2(C)C12Cc1c(O)cc3c(c1O2)CN=C3N` (stereo unspecified), the Potency entry is “inactive”.

In the case of `CC[C@H]1OC(=O)C[C@@H](O)[C@H](C)[C@@H](O[C@@H]2O[C@H](C)[C@@H](O)[C@H](N(C)C)[C@H]2O)[C@@H](CCN2C[C@H](C)C[C@H](C)C2)C[C@@H](C)C(=O)/C=C/C(C)=C/[C@@H]1CO[C@@H]1O[C@H](C)[C@@H](O)[C@@H](OC)[C@H]1OC`, the Potency result was “inactive”.

In the case of `C[C@]12C=CC(=O)C=C1CC[C@@H]1[C@@H]2[C@@H](O)C[C@@]2(C)[C@H]1CC[C@]2(O)C(=O)COC(=O)CCC(=O)O`, the Potency result is “inactive”.

As for `CC(C)=CCc1ccc(Oc2c(O)cc(C)cc2CO)c(C(=O)O)c1O`, the Potency result was “inactive”.

For the compound `NS(=O)(=O)NCCNc1nonc1C(=Nc1ccc(F)c(Br)c1)NO`, the Potency entry is “inactive”.

As to `CCC(=O)NS(=O)(=O)c1ccc(-c2c(-c3ccccc3)noc2C)cc1`, the Potency entry is “inactive”.

On to `CC(=O)OC1C(O)C(C)=C(CCC(C)CC(=O)O)C2(C)CCCC(C)(C)C12` (stereo unspecified), for which the Potency result is “inactive”.

For the compound `COC1=CC(=O)O[C@@H](/C=C/c2ccccc2)[C@@H]1O`, the Potency result was “inactive”.

For `C[C@@H]1O[C@@H](O[C@@H]2[C@@H](O)[C@@H](O)[C@H](O[C@@H]3[C@@H](O)[C@@H](O[C@]4(CO)O[C@H](CO)[C@@H](O)[C@@H]4OC(=O)/C=C/c4ccc(O)cc4)O[C@H](CO)[C@H]3OC(=O)/C=C/c3ccc(O)cc3)O[C@H]2C)[C@H](O)[C@H](O)[C@H]1O`, the activity change, negative = cytotoxicity is 0.544% [at 11.6 µM].

In the case of `COC(=O)[C@@H]1C2CC3c4[nH]c5ccccc5c4CCN3CC2CC[C@@H]1O` (stereo partly specified), the Potency entry was “inactive”.

With `C[C@@H]1O[C@@H](O[C@H]2[C@H](OC(=O)[C@]34CCC(C)(C)C[C@H]3C3=CCC5[C@@]6(C)CC[C@H](O[C@@H]7O[C@H](CO[C@@H]8OC[C@H](O)[C@H](O)[C@H]8O)[C@@H](O)[C@H](O)[C@H]7O)C(C)(C)C6CC[C@@]5(C)[C@]3(C)C[C@H]4O)OC[C@@H](O)[C@@H]2O)[C@H](O)[C@H](O)[C@H]1O[C@@H]1OC[C@H](O)[C@H](O[C@@H]2OC[C@@H](O)[C@H](O)[C@H]2O)[C@H]1O` (stereo partly specified), the activity change, negative = cytotoxicity is 2.46% [at 6.55 µM].

Regarding `CC(=O)N[C@H](Cc1ccc(O)cc1)C(=O)N[C@H](CCCN=C(N)N)C(=O)N[C@H](Cc1ccccc1)C(N)=O` (Ac-[dY]-[dR]-[dF]-NH2), the Potency result is “inactive”.

Turning to `CC(NCc1ccc(OCc2cccc(F)c2)cc1)C(N)=O` (stereo unspecified), the Potency entry is “inactive”.

With `Cc1coc2c1CC1OC1(C)CCC1OC1(C)C2` (stereo unspecified), the Potency result was “inactive”.

Take `C[C@]12CCC[C@](C)(C(=O)O)C1CCC13C=C(CO)C(CCC12)C3` (stereo partly specified): the Potency entry is “inactive”.

As to `COc1cc(/C=C/C(=O)OC(C)(C)C(OC2OC(CO)C(O)C(O)C2O)C(=O)OCc2ccc(OC3OC(CO)C(O)C(O)C3O)cc2)ccc1O` (stereo unspecified), the Potency entry is “inactive”.

On to `COc1cc2c(cc1OC)CN(C(=O)[C@@H](NCc1ccncc1)C(C)(C)C)CC2`, for which the Potency entry was “inactive”.

Turning to `O=C1NCc2nc3ccccc3c(=O)n2C1Cc1c[nH]c2ccccc12` (stereo unspecified), the Potency entry is “inactive”.

As for `CC1=CC(=O)CC(C)(C)C1CCC(C)OC1OC(COC(=O)c2cc(O)c(O)c(O)c2)C(O)C(O)C1O` (stereo unspecified), the Potency entry is “inactive”.

Turning to `CC1C/C=C/C=C\CCCCC(O)C/C=C/C(=O)O1` (stereo unspecified), the Potency result was “inactive”.

Take `CO[C@@]12CC3[C@@H]([C@@H](O)[C@@H](OC(C)=O)C4[C@](C)(COC(C)=O)CCC[C@]34C)[C@@H](C)C1=CC(=O)O2` (stereo partly specified): the Potency entry is “inactive”.

In the case of `CC1(C)CCCC2(C)C(CO)C3CCC2C31` (stereo unspecified), the Potency entry is “inactive”.

With `O=C(O[C@H]1[C@@H]2C=CO[C@@H](O[C@@H]3O[C@H](CO)[C@@H](O)[C@H](O)[C@H]3O)[C@@H]2[C@@]2(CO)O[C@@H]12)c1ccc(O)c(O)c1`, the Potency result was “inactive”.

Take `C=CC(C)(C)C12CC3C(=O)NC(Cc4cnc[nH]4)C(=O)N3C1Nc1ccccc12` (stereo unspecified): the Potency result was “inactive”.

For `C=C1C2=CC(O)C(C)C1(C)CC/C(C)=C/CCC1(C)OC1C2=O` (stereo unspecified), the Potency result is “inactive”.

Turning to `C[C@H]1CN(C[C@H](Cc2ccccc2)C(=O)NCC(=O)O)CC[C@@]1(C)c1cccc(O)c1`, the Potency result was “inactive”.

As for `Cn1c(=O)cc(N2CCCC(N)C2)n(Cc2ccccc2C#N)c1=O` (stereo unspecified), the Potency result is “inactive”.

Consider `CCC[C@@H]1C[C@@H](C(=O)N[C@@H]([C@H]2O[C@H](SC)[C@H](OP(=O)(O)O)[C@@H](O)[C@H]2O)[C@H](C)Cl)N(C)C1`, for which the Potency entry is “inactive”.

`COc1cc(/C=C/CO)ccc1O[C@@H]1O[C@H](CO)[C@@H](O)[C@H](O)[C@H]1O`: the Potency result was “inactive”.

For the compound `CC1(O)CCC2C(C(=O)O)=COC(OC3OC(CO)C(O)C(O)C3OC(=O)/C=C/c3ccc(O)cc3)C21` (stereo unspecified), the Potency entry is “inactive”.

With `C[C@@H](Nc1cc(NS(=O)(=O)N2CCC2)nc(SCc2cccc(F)c2F)n1)[C@@H](O)CO`, the Potency result is “inactive”.
